Assay outcomes: PubChem BioAssay, Broad Institute
An excerpt weighted towards active compounds, which were near 2.2% of everything screened.
Shn3 inh set2: Schnurri-3 reporter inhibition in Clone20 osteoblasts; Clone20 osteoblast Shn3 3'UTR firefly luciferase, 24 h; inhibition, % at 12.5 µM; 360,000 tested, 0.52% active; AID 588674;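 active means mean inhibition of at least 75% with every replicate also reaching 75%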
TRPM1 prom inh: inhibitors of MITF-driven TRPM1 promoter in melanoma cells. SK-MEL-5 TRPM1 promoter luciferase, 24 h. 330,000 tested, 0.83% active. inhibition, % at 12.5 µM;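 active means mean inhibition across replicates of 60% or more, whatever share of single replicates reaches that level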
EWS-Fli block: blocks EWS/Fli oncoprotein-driven transcription. A673 NR0B1-luciferase reporter, viability-normalised. inhibition, % at 12.6 µM. 350,000 tested, 0.67% active;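 active means mean inhibition of at least 50% after viability correction, with every replicate also passing that limit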;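 further: firefly luciferase signal divided by Alamar Blue viability fluorescence both relative to DMSO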
PAX8 reporter: lowers PAX8-driven luciferase in RMG-I cells. RMG-I TPO-luciferase reporter, SteadyGlo, 24 h. inhibition, % at 12.6 µM. 360,000 tested, 1.2% active;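 active means mean replicate inhibition at least 60% with every replicate also reaching 60%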;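 further: luciferase light reporting Pax8 driven TPO promoter activity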
EBV LMP1 NFkB: Epstein-Barr LMP1 NF-kappaB reporter inhibition | 350,000 tested, 0.69% active | inhibition, % at 12.5 µM | LMP1-induced NF-kappaB luciferase reporter cells, luminescence; in the data active means inhibition above about 41%
LGR2 inh: inhibitors of bursicon-induced Drosophila LGR2 receptor cAMP signaling; HEK293 LGR2, CRE-luciferase, bursicon-stimulated, 4 h; inhibition, % at 9.99 µM; 380,000 tested, 0.35% active; AID 720647;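 active means drop in luminescence signal, shown as inhibition above about 50% in the replicate tests, limit read from the data, passing the limit was not always enough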;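 further: agonist challenge used bursicon conditioned medium at about half maximal strength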
Large screens that a line does not name were inactive.

CO[C@H]1CN(C)C(=O)c2cc(NC(=O)c3cnccn3)ccc2OC[C@H](C)N(C)C[C@@H]1C	none (no result: Shn3 inh set2, TRPM1 prom inh, PAX8 reporter, EBV LMP1 NFkB)
CCc1sc(C(=O)Nc2ncccc2O)cc1C	EBV LMP1 NFkB 52 (no result: EWS-Fli block)
CC1(C)CC(=O)C2=C(C1)Nc1ccccc1NC2c1cc(Cl)ccc1O (configuration not stated)	EBV LMP1 NFkB 85
Brc1cccc(-c2cnco2)c1	EBV LMP1 NFkB 56.2
CC=Cc1ccc2n(c1=O)C[C@H]1[C@H](CO)[C@@H](C(=O)Nc3ccc(-c4ccccc4)cc3)[C@@H]2N1CC (mixture of isomers)	none (no result: Shn3 inh set2, TRPM1 prom inh, EBV LMP1 NFkB)
Cc1ccc(OCC(=O)NC(=S)Nc2ccccn2)c(Br)c1	EWS-Fli block 52, LGR2 inh 71
C[C@@H]1CN([C@H](C)CO)C(=O)c2cc(NC(=O)c3ccncc3)ccc2O[C@@H](C)CCCCO[C@H]1CN(C)C(=O)Nc1cccc2ccccc12	none (no result: Shn3 inh set2, TRPM1 prom inh, EBV LMP1 NFkB)
COc1ccc(N2CCN(C(=O)CCS(=O)(=O)c3ccc4c(c3)NC(=O)C(C)S4)CC2)cc1 (configuration not stated)	none
Cc1ccc(NC(=O)Nc2ccc3c(c2)C(=O)N(C)[C@H]2CC[C@@H](CC(=O)O)O[C@@H]2CO3)cc1	none (no result: Shn3 inh set2, TRPM1 prom inh, EBV LMP1 NFkB)
O=C(CCl)N(O)c1ccc(C=Cc2ccccc2)cc1	EBV LMP1 NFkB 53.0
c1ccc(CN2CCN(c3ncnc4c3[nH]c3ccccc34)CC2)cc1	EBV LMP1 NFkB 53.0 (no result: EWS-Fli block, PAX8 reporter, LGR2 inh)
COc1ccc2c3c([nH]c2c1)[C@H](CO)N(Cc1ccccc1F)CC31CCN(CC2CC2)CC1	none (no result: Shn3 inh set2, TRPM1 prom inh, PAX8 reporter, EBV LMP1 NFkB)
C[C@@H]1CN([C@H](C)CO)C(=O)Cc2cc(NS(=O)(=O)c3ccc(Cl)cc3)ccc2O[C@@H]1CN(C)C(=O)Nc1ccc2c(c1)OCO2	none (no result: Shn3 inh set2, TRPM1 prom inh, EBV LMP1 NFkB)
O=C(C[C@H]1CC[C@H](NC(=O)C2CCOCC2)[C@H](CO)O1)Nc1ccccc1	none (no result: Shn3 inh set2, TRPM1 prom inh, PAX8 reporter, EBV LMP1 NFkB)
COc1ccc(/C(C)=N/NC(=O)c2cccc(S(=O)(=O)N3CCCC3)c2)c(O)c1	Shn3 inh set2 88, TRPM1 prom inh 73, PAX8 reporter 66
N/C(=N\OC(=O)c1ccc(Br)o1)c1ccccn1	LGR2 inh 73.9
Nc1nc(Nc2ccccc2)sc1C(=O)c1ccccc1	LGR2 inh 71.0
CCO[C@@H]1OC(C(=O)NC2CC2)=C[C@H](c2coc3ccccc3c2=O)[C@H]1CCCO	Shn3 inh set2 92
COc1ccc(C(=O)c2sc(Nc3ccccc3)nc2N)cc1	none
N#CCC(=O)N/N=C/c1cc([N+](=O)[O-])ccc1N1CCCC1	none
Cc1cc(C)c2sc(N(CCCN(C)C)C(=O)c3ccc(S(=O)(=O)N4CCCc5ccccc54)cc3)nc2c1	TRPM1 prom inh 83
Cc1ccc(NC(=O)C2CCN(S(=O)(=O)c3ccc4c(c3)NC(=O)C(C)S4)CC2)cc1Cl (configuration not stated)	Shn3 inh set2 89, EBV LMP1 NFkB 40 (no result: EWS-Fli block)
Cc1cc(C)cc(S(=O)(=O)Cc2noc(C(=O)NCc3ccccc3)c2C(=O)NCc2ccccc2)c1	none
CC1OC2CC(=O)OC2C2=C1C(=O)c1c(O)cccc1C2=O (configuration not stated)	Shn3 inh set2 94, LGR2 inh 100 (no result: TRPM1 prom inh, PAX8 reporter, EBV LMP1 NFkB)
COC(=O)c1ccc2nc(-c3cccc(N)c3)cn2c1	EBV LMP1 NFkB 61, LGR2 inh 85
CC=Cc1ccc2n(c1=O)C[C@@H]1[C@@H](CO)[C@H](C(=O)NCCOC)[C@H]2N1Cc1ccccc1OC (mixture of isomers)	none (no result: Shn3 inh set2, TRPM1 prom inh, EBV LMP1 NFkB)
